14 molecules from the supplement of paper PMC6522484 can be followed below.

Experiment [1] relates to DLD1. Nature of the experiment: cell viability (CellTiter-Glo) relative to plate median (fraction of plate median); higher = more viable cells. The settings on record: 5 µM; treatment time 24 h; reporter: 7TFP. The method in brief:
(§1)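 Stable lentiviral TCF/Wnt firefly luciferase reporters (7TFP or TCF4/Wnt) were present in the colorectal cancer cell lines used. These cells received library compounds at a final 5 µM for 24 h, and parallel plates were read for firefly luciferase or CellTiterGlo luminescence. Each well was normalised to the plate median, and the value reported is the mean of two independent replicates.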
(In general: Cellular ATP, detected with luciferase, serves as a proxy for viable cell number.)

In a further experiment the test system is HCT116. Described as above. The settings on record: 5 µM; treatment time 24 h; reporter: TCF4/Wnt. The method in brief: as §1
The test system of experiment [2] is SW480. Described as above. The settings on record: 5 µM; treatment time 24 h; reporter: 7TFP. The method in brief: as §1
The test system of experiment [3] is DLD1. Nature of the experiment: TCF/Wnt firefly luciferase reporter signal relative to plate median (fraction of plate median); higher = higher Wnt reporter signal. The conditions noted are these: 5 µM; treatment time 24 h; reporter: 7TFP. The method, boiled down:
as §1
(In general: A reporter such as luciferase makes a cellular process visible.)

For experiment [4], the system named is SW480. The experiment is described as above. The settings on record: 5 µM; treatment time 24 h; reporter: 7TFP. The method in brief:
as §1

± gives the standard deviation of the averaged measurements.

Take `CC(C)NCC(O)c1ccc(O)c(O)c1` (stereo not given): the cell viability in the experiment with DLD1 [1] turned out to be 0.963 ± 0.11; in the experiment on HCT116, 1.04 ± 0.074; in the experiment on SW480 [2], 0.999 ± 0.016. The “TCF/Wnt firefly luciferase reporter signal” value in the experiment with DLD1 [3] was 1.02 ± 0.08; in the experiment with SW480 [4], 1.1 ± 0.042.

Regarding `COc1ccc(-c2coc3c(OC)c(OC)cc(O)c3c2=O)cc1`, the cell viability stood at 1.01 ± 0.017 with DLD1 [1], 1.07 ± 0.014 in the experiment with HCT116 and 0.995 ± 0.021 with SW480 [2]. Also, the “TCF/Wnt firefly luciferase reporter signal” value worked out at 1.08 ± 0.064 with DLD1 [3] and 0.98 ± 0.042 with SW480 [4].

Take `CC[C@H]1OC(=O)C[C@@H](O)[C@H](C)[C@@H](O[C@@H]2O[C@H](C)[C@@H](O[C@H]3C[C@@](C)(O)[C@@H](O)[C@H](C)O3)[C@H](N(C)C)[C@H]2O)[C@@H](CC=O)C[C@@H](C)C(=O)/C=C/C(C)=C/[C@@H]1CO[C@@H]1O[C@H](C)[C@@H](O)[C@@H](OC)[C@H]1OC`: the cell viability is 0.947 ± 0.046 in the experiment on DLD1 [1], 1.08 ± 0.021 in the experiment with HCT116 and 1.07 ± 0.021 in the experiment on SW480 [2]. Further, the “TCF/Wnt firefly luciferase reporter signal” value in the experiment on DLD1 [3] is 1.1 ± 0.099; in the experiment with SW480 [4], 1.035 ± 0.0071.

On to `CCN(CC)C(=O)N1CCN(C)CC1`, for which the cell viability with DLD1 [1] is 0.9275 ± 0.0035; in the experiment on HCT116 it was 0.89 ± 0.079; with SW480 [2], 1.03 ± 0.021. For the same molecule, the “TCF/Wnt firefly luciferase reporter signal” value with DLD1 [3] amounted to 0.981 ± 0.098; in the experiment on SW480 [4], 1.09 ± 0.021.

On to `O=C(O)c1cc(-c2ccc(F)cc2F)ccc1O`, for which the values for the cell viability with DLD1 [1], in the experiment on HCT116 and in the experiment with SW480 [2] were 0.973 ± 0.0042, 1.07 ± 0.057 and 1.01 ± 0.021, respectively. In addition, the “TCF/Wnt firefly luciferase reporter signal” value was determined as 1.32 ± 0.13 in the experiment with DLD1 [3] and 1.16 ± 0.021 in the experiment with SW480 [4].

As for `CCCCC[C@@H](O)[C@H]1C(=O)O[C@H](C)[C@@H](O)/C=C/C=C/C=C/C=C/C=C(\C)[C@@H](O)C[C@H](O)C[C@H](O)C[C@H](O)C[C@H](O)C[C@H](O)C[C@@H]1O`, the cell viability turned out to be 1.02 in the experiment with DLD1 [1], 1.05 ± 0.05 in the experiment with HCT116 and 0.989 ± 0.03 in the experiment with SW480 [2]. Also, the “TCF/Wnt firefly luciferase reporter signal” value in the experiment with DLD1 [3] was determined as 1.01 ± 0.022; in the experiment on SW480 [4] it was 1.09 ± 0.078.

`CN(C)[C@@H]1C(O)=C(C(N)=O)C(=O)[C@@]2(O)C(O)=C3C(=O)c4c(O)cccc4[C@@](C)(O)[C@H]3C[C@@H]12`: the cell viability is 0.988 ± 0.074 in the experiment with DLD1 [1], 1.04 ± 0.093 in the experiment with HCT116 and 1 ± 0.024 in the experiment on SW480 [2]. Also, the “TCF/Wnt firefly luciferase reporter signal” value with DLD1 [3] amounted to 0.911 ± 0.11; in the experiment with SW480 [4] it was 0.839 ± 0.031.

Regarding `Oc1c(Br)cc(Br)c2cccnc12`, the cell viability in the experiment with DLD1 [1] was determined as 1.02 ± 0.021; in the experiment on HCT116 it was 1.07 ± 0.071; with SW480 [2] it was 0.965 ± 0.064. The “TCF/Wnt firefly luciferase reporter signal” value was determined as 1.24 ± 0.014 in the experiment on DLD1 [3] and 1.12 ± 0.028 in the experiment on SW480 [4].

For `COC(=O)C[C@H]1C(C)(C)[C@@H](OC(C)=O)[C@@H]2CC3C4CC(=O)O[C@@H](c5ccoc5)[C@]4(C)CCC3[C@@]1(C)C2=O` (stereo not given in full), the results for the cell viability in the experiment with DLD1 [1], in the experiment on HCT116 and in the experiment on SW480 [2] were 1.05 ± 0.042, 0.946 ± 0.011 and 1.015 ± 0.0071, respectively. The figures for the “TCF/Wnt firefly luciferase reporter signal” value in the experiment with DLD1 [3] and in the experiment with SW480 [4] were 0.966 ± 0.1 and 1.005 ± 0.0071, respectively.

Take `CN(C)C(=O)C(CCN1CCC(O)(c2ccc(Cl)cc2)CC1)(c1ccccc1)c1ccccc1`: the cell viability with DLD1 [1] is 0.892 ± 0.14; with HCT116 it was 0.912 ± 0.033; in the experiment on SW480 [2], 0.983 ± 0.019. For the same molecule, the “TCF/Wnt firefly luciferase reporter signal” value came out at 0.982 ± 0.28 in the experiment with DLD1 [3] and 0.816 ± 0.16 in the experiment on SW480 [4].

Turning to `OCCN1CCN(CCCN2c3ccccc3Sc3ccc(Cl)cc32)CC1`, the values for the cell viability in the experiment with DLD1 [1], with HCT116 and with SW480 [2] were 0.891 ± 0.027, 0.917 ± 0.08 and 0.983 ± 0.025, respectively. Also, the entries for the “TCF/Wnt firefly luciferase reporter signal” value with DLD1 [3] and in the experiment with SW480 [4] were 1.03 and 0.976 ± 0.13, respectively.

On to `C/C1=C\CCC(=O)C2CC(C)(C)C2CC1` (stereo not given), for which the values for the cell viability in the experiment with DLD1 [1], in the experiment with HCT116 and in the experiment on SW480 [2] were 0.9755 ± 0.00071, 0.908 ± 0.14 and 0.939 ± 0.012, respectively. The “TCF/Wnt firefly luciferase reporter signal” value in the experiment on DLD1 [3] stood at 0.918 ± 0.098; in the experiment on SW480 [4] it was 1.004 ± 0.0078.

As for `CC(=O)CC(c1ccccc1)c1c(O)c2ccccc2oc1=O` (stereo not given), the cell viability came out at 1.02 ± 0.056 in the experiment on DLD1 [1], 1.14 ± 0.078 in the experiment on HCT116 and 0.989 ± 0.073 in the experiment on SW480 [2]. Further, the “TCF/Wnt firefly luciferase reporter signal” value stood at 0.935 ± 0.062 with DLD1 [3] and 1.12 ± 0.028 with SW480 [4].

As to `CC(=O)O[C@H]1CC[C@@]2(C)[C@@H](CC[C@@H]3[C@@H]2CC(=O)[C@]2(C)[C@@H]4[C@H](C[C@@H]32)O[C@]2(CC[C@@H](C)CO2)[C@H]4C)C1`, the figures for the cell viability in the experiment on DLD1 [1], with HCT116 and in the experiment on SW480 [2] were 0.907 ± 0.018, 0.934 ± 0.047 and 0.9615 ± 0.0035, respectively. The entries for the “TCF/Wnt firefly luciferase reporter signal” value with DLD1 [3] and with SW480 [4] were 0.858 ± 0.038 and 0.995 ± 0.16, respectively.
